According to ChEMBL document CHEMBL3433997, “St. Jude Leishmania screening dataset” (2016):

Molecular target: Hexose transporter 1 (Plasmodium falciparum) (UniProt O97467)
Assay: ST_JUDE_LEISH: Cytotoxicity at 2uM final concentration against transgenic Leishmania Mexicana promastigotes LmPfHT that are glucose transport deficient and complemented with the Plasmodium falciparum hexose transporter. Activity is measured by DNA content using SYBR green in vitro
Assay type: functional

| SMILES | inhibition |
| --- | --- |
| Cn1nc(-c2cccc(CNC3CCc4ccccc43)c2)c2cnc(NC3CCCC3)nc21 (stereo not given) | 5.46% |
| CCNC(C)(C)CN(Cc1ccc(-c2ccc(C(F)(F)F)cc2)cc1)C(=O)Cn1c(SCc2ccc(F)cc2)nc(=O)c2c1CCC2 | 5.99% |
| CC1CC(NCCCNc2cc(=O)c3ccccc3[nH]2)c2cc(Cl)c(Cl)c(Cl)c21 (stereo not given) | -1.47% |
| Cc1cccc2nc(-c3ccc(-c4cccc(CN5CCC(N)C5)c4)s3)[nH]c12 (stereo not given) | 8.9% |
| Cc1ncc(CN2CCC(C(=O)Nc3ccc(-c4nc5ccccc5o4)cc3)CC2)s1 | -3.66% |
| O=C(CCCCCNC(=O)c1ccc(O)c(-c2ccc(Cl)c(Cl)c2)c1)NCCN1CCCCC1 | 2.46% |
| CC(=O)Nc1ccc(CN2CCc3ccc(NS(=O)(=O)c4ccc(-c5cccc(C(F)(F)F)c5)cc4)cc3CC2)s1 | 2.18% |
| CCCCCCOc1ccc(/C(N)=N\Cc2ccccc2)c2c1CCCC2 | 3.36% |
| CCOC(=O)c1ccc(OCc2ccc(-c3ccccc3)cc2)cc1 | -0.13% |
| Cc1cc(N[C@@H](CC(C)C)C(=O)NCCOc2ccccc2)nc(NCCc2ccccc2)n1 | 0.4% |
| O=C(NC1CCN(Cc2ccc3c(c2)OCCO3)CC1)c1ccc(-c2cccc(C(F)(F)F)c2)s1 | 1.52% |
| CCCOc1cccc(C(=O)N[C@@H](Cc2ccccc2)[C@H](O)CNCc2ccccc2OC)c1 | 2.98% |
| Cc1cccc2nc(-c3cccc(-c4ccc(CNCCCN5CCCC5=O)cc4)c3)[nH]c12 | 6.82% |
| COc1ccc2nccc(N3CCC(O)(CCNCc4ccc5c(n4)NC(=O)CO5)CC3)c2n1 | 3.33% |
| COc1ccc(Nc2nc(NCc3ccco3)c3ccccc3n2)cc1 | 20% |
